{"source": "paper PMC11062922", "about": "(Nature Chemical Biology, 2023)", "design_in_all_cases": "species or system human, MV4-11 + K-562 + COLO205 + SK-N-BE2 + OVCAR-8", "key": {"[1]": {"system": "ADRBK1", "details": "read-out: apparent Kd, n = 1"}, "[2]": {"system": "MAPK14", "details": "read-out: apparent Kd, n = 1"}, "[3]": {"system": "MAPK9", "details": "read-out: apparent Kd, compound concentrations: 100 nM and 1000 nM (sheet 'Samples'), n = 1"}, "[4]": {"system": "MAPKAPK2", "details": "read-out: apparent Kd, compound concentrations: 100 nM and 1000 nM (sheet 'Samples'), n = 1"}, "[5]": {"system": "GSK3A", "details": "read-out: apparent Kd; compound concentrations: 100 nM and 1000 nM (sheet 'Samples'), CATDS: 0.49410987745455298; n = 1"}, "[6]": {"system": "MYLK3", "details": "read-out: apparent Kd; compound concentrations: 100 nM and 1000 nM (sheet 'Samples'), CATDS: 0.30722908276371202; n = 1"}, "[7]": {"system": "AKT1", "details": "read-out: apparent Kd, n = 1"}, "[8]": {"system": "AKT3", "details": "read-out: apparent Kd; compound concentrations:100 nM and 1000 nM (sheet 'Samples'); n = 1"}, "[9]": {"system": "DDX3X;DDX3Y", "details": "read-out: apparent Kd; compound concentrations:100 nM and 1000 nM (sheet 'Samples'); n = 1"}, "[10]": {"system": "RIOK2", "details": "read-out: apparent Kd, n = 1"}, "[11]": {"system": "PRKACG", "details": "read-out: apparent Kd; compound concentrations: 100 nM and 1000 nM (sheet 'Samples'), CATDS: 0.40146810270516797; n = 1"}, "[12]": {"system": "AGK", "details": "read-out: apparent Kd, n = 1"}, "[13]": {"system": "CDKL5", "details": "read-out: apparent Kd; compound concentrations:100 nM and 1000 nM (sheet 'Samples'); n = 1"}, "[14]": {"system": "CLK1", "details": "read-out: apparent Kd; compound concentrations:100 nM and 1000 nM (sheet 'Samples'); n = 1"}, "[15]": {"system": "CLK2", "details": "read-out: apparent Kd; compound concentrations:100 nM and 1000 nM (sheet 'Samples'); n = 1"}, "[16]": {"system": "CLK4", "details": "read-out: apparent Kd, n = 1"}, "[17]": {"system": "PIK3C2A", "details": "read-out: apparent Kd; compound concentrations:100 nM and 1000 nM (sheet 'Samples'); n = 1"}, "[18]": {"system": "PRKCI", "details": "read-out: apparent Kd; compound concentrations:100 nM and 1000 nM (sheet 'Samples'); n = 1"}, "[19]": {"system": "PYGL", "details": "read-out: apparent Kd; compound concentrations:100 nM and 1000 nM (sheet 'Samples'); n = 1"}, "[20]": {"system": "RPS6KA3", "details": "read-out: apparent Kd; compound concentrations:100 nM and 1000 nM (sheet 'Samples'); n = 1"}, "[21]": {"system": "STK16", "details": "read-out: apparent Kd; compound concentrations:100 nM and 1000 nM (sheet 'Samples'); n = 1"}, "[22]": {"system": "AKT2", "details": "read-out: apparent Kd; compound concentrations: 100 nM and 1000 nM (sheet 'Samples'), CATDS: 8.2030939692010002E-2; n = 1"}, "[23]": {"system": "CDK17", "details": "read-out: apparent Kd; compound concentrations: 100 nM and 1000 nM (sheet 'Samples'), CATDS: 6.2311196568293398E-2; n = 1"}, "[24]": {"system": "MAP2K1", "details": "read-out: apparent Kd; compound concentrations: 100 nM and 1000 nM (sheet 'Samples'), CATDS: 7.0817886716783296E-2; n = 1"}, "[25]": {"system": "MAP2K2", "details": "read-out: apparent Kd; compound concentrations: 100 nM and 1000 nM (sheet 'Samples'), CATDS: 8.1065909718248605E-2; n = 1"}, "[26]": {"system": "NNT", "details": "read-out: apparent Kd; compound concentrations: 100 nM and 1000 nM (sheet 'Samples'), CATDS: 6.8216764859784895E-2; n = 1"}, "[27]": {"system": "NQO1", "details": "read-out: apparent Kd; compound concentrations: 100 nM and 1000 nM (sheet 'Samples'), CATDS: 0.112965714749218; n = 1"}, "[28]": {"system": "PIP4K2C", "details": "read-out: apparent Kd; compound concentrations: 100 nM and 1000 nM (sheet 'Samples'), CATDS: 6.1582136800339998E-2; n = 1"}, "[29]": {"system": "PRKAG2", "details": "read-out: apparent Kd; compound concentrations: 100 nM and 1000 nM (sheet 'Samples'), CATDS: 7.1492957845938399E-2; n = 1"}, "[30]": {"system": "TNIK", "details": "read-out: apparent Kd; compound concentrations: 100 nM and 1000 nM (sheet 'Samples'), CATDS: 6.4996238797789693E-2; n = 1"}, "[31]": {"system": "VDAC3", "details": "read-out: apparent Kd; compound concentrations: 100 nM and 1000 nM (sheet 'Samples'), CATDS: 6.7332646365255294E-2; n = 1"}, "[32]": {"details": "compound concentrations:100 nM and 1000 nM (sheet 'Samples')"}}, "note": "Like-named read-outs stand apart in the source and are kept apart here.", "data": [{"smiles": "Cl.Cn1c(=O)c(Oc2ccc(F)cc2F)cc2cnc(NCC(C)(C)O)nc21", "note": "[RO3308967-001]", "values": [{"measurement": "potency estimated from few doses", "setting": "[1]; compound concentrations: 100 nM and 1000 nM (sheet 'Samples'), CATDS: 0.168792750193444", "result": 1780, "unit": "nM"}, {"measurement": "potency estimated from few doses", "setting": "[2]; compound concentrations: 100 nM and 1000 nM (sheet 'Samples'), CATDS: 0.54620788714076096", "result": 44, "unit": "nM"}, {"measurement": "potency estimated from few doses", "setting": "[3]; CATDS: 0.17242966969454199", "result": 1600, "unit": "nM"}, {"measurement": "potency estimated from few doses", "setting": "[4]; CATDS: 0.40894707261739799", "result": 76.7, "unit": "nM"}]}, {"smiles": "COc1ccc(C2=C(c3cn(C)c4ccccc34)C(=O)NC2=O)cc1", "note": "[RO0317257-000]", "values": [{"measurement": "potency estimated from few doses", "setting": "[1]; compound concentrations: 100 nM and 1000 nM (sheet 'Samples'), CATDS: 0.26872629517394703", "result": 1840, "unit": "nM"}, {"measurement": "potency estimated from few doses", "setting": "[5]", "result": 529, "unit": "nM"}, {"measurement": "potency estimated from few doses", "setting": "[6]", "result": 1310, "unit": "nM"}]}, {"smiles": "COc1cccc(C2=C(Nc3cccc(O)c3)C(=O)NC2=O)c1", "note": "[SB-390771]", "values": [{"measurement": "potency estimated from few doses", "setting": "[7]; [32]", "result": 2060, "unit": "nM"}, {"measurement": "potency estimated from few doses", "setting": "[8]", "result": 1930, "unit": "nM"}, {"measurement": "potency estimated from few doses", "setting": "[9]", "result": 2110, "unit": "nM"}, {"measurement": "potency estimated from few doses", "setting": "[10]; [32]", "result": 2460, "unit": "nM"}]}, {"smiles": "COC(=O)c1c(-c2ccccc2)c2cc(OC)ccc2c(=O)n1Cc1ccccc1", "note": "[TPKI-97]", "values": [{"measurement": "potency estimated from few doses", "setting": "[1]; compound concentrations: 100 nM and 1000 nM (sheet 'Samples'), CATDS: 0.31449304008803602", "result": 1400, "unit": "nM"}, {"measurement": "potency estimated from few doses", "setting": "[3]; CATDS: 0.30035248026311001", "result": 1550, "unit": "nM"}, {"measurement": "potency estimated from few doses", "setting": "[11]", "result": 872, "unit": "nM"}]}, {"smiles": "COc1ccc2c(-c3ccnc(Nc4cccc(OC(F)(F)F)c4)n3)cnn2n1", "note": "[GW810372X]", "values": [{"measurement": "potency estimated from few doses", "setting": "[12]; [32]", "result": 2270, "unit": "nM"}, {"measurement": "potency estimated from few doses", "setting": "[13]", "result": 1850, "unit": "nM"}, {"measurement": "potency estimated from few doses", "setting": "[14]", "result": 82.4, "unit": "nM"}, {"measurement": "potency estimated from few doses", "setting": "[15]", "result": 20.2, "unit": "nM"}, {"measurement": "potency estimated from few doses", "setting": "[16]; [32]", "result": 120, "unit": "nM"}]}, {"smiles": "CCCC(=O)Nc1n[nH]c2ncccc12", "note": "[SB-601436]", "values": [{"measurement": "potency estimated from few doses", "setting": "[1]; [32]", "result": 2140, "unit": "nM"}, {"measurement": "potency estimated from few doses", "setting": "[2]; [32]", "result": 1310, "unit": "nM"}, {"measurement": "potency estimated from few doses", "setting": "[17]", "result": 2470, "unit": "nM"}, {"measurement": "potency estimated from few doses", "setting": "[18]", "result": 2080, "unit": "nM"}, {"measurement": "potency estimated from few doses", "setting": "[19]", "result": 2170, "unit": "nM"}, {"measurement": "potency estimated from few doses", "setting": "[20]", "result": 1890, "unit": "nM"}, {"measurement": "potency estimated from few doses", "setting": "[21]", "result": 1480, "unit": "nM"}]}, {"smiles": "Cc1nnc(-c2ccc(C)c(-c3ccc(C(=O)NCc4ccc(Cl)cc4)cc3)c2)o1", "note": "[GW708893X]", "values": [{"measurement": "potency estimated from few doses", "setting": "[12]; compound concentrations: 100 nM and 1000 nM (sheet 'Samples'), CATDS: 6.7196554082181503E-2", "result": 1820, "unit": "nM"}, {"measurement": "potency estimated from few doses", "setting": "[7]; compound concentrations: 100 nM and 1000 nM (sheet 'Samples'), CATDS: 5.9892362604304798E-2", "result": 2380, "unit": "nM"}, {"measurement": "potency estimated from few doses", "setting": "[22]", "result": 1220, "unit": "nM"}, {"measurement": "potency estimated from few doses", "setting": "[23]", "result": 2160, "unit": "nM"}, {"measurement": "potency estimated from few doses", "setting": "[16]; compound concentrations: 100 nM and 1000 nM (sheet 'Samples'), CATDS: 7.8018331182730397E-2", "result": 1340, "unit": "nM"}, {"measurement": "potency estimated from few doses", "setting": "[24]", "result": 1630, "unit": "nM"}, {"measurement": "potency estimated from few doses", "setting": "[25]", "result": 1250, "unit": "nM"}, {"measurement": "potency estimated from few doses", "setting": "[4]; CATDS: 7.7313280603985193E-2", "result": 1370, "unit": "nM"}, {"measurement": "potency estimated from few doses", "setting": "[26]", "result": 1760, "unit": "nM"}, {"measurement": "potency estimated from few doses", "setting": "[27]", "result": 726, "unit": "nM"}, {"measurement": "potency estimated from few doses", "setting": "[28]", "result": 2220, "unit": "nM"}, {"measurement": "potency estimated from few doses", "setting": "[29]", "result": 1590, "unit": "nM"}, {"measurement": "potency estimated from few doses", "setting": "[30]", "result": 1960, "unit": "nM"}, {"measurement": "potency estimated from few doses", "setting": "[31]", "result": 1810, "unit": "nM"}]}, {"smiles": "CCS(=O)(=O)c1ccc(OC)c(Nc2ncc(-c3ccccc3Cl)o2)c1", "note": "[GW622055X]", "values": [{"measurement": "potency estimated from few doses", "setting": "[1]; compound concentrations: 100 nM and 1000 nM (sheet 'Samples'), CATDS: 0.49324160998550998", "result": 1780, "unit": "nM"}, {"measurement": "potency estimated from few doses", "setting": "[10]; compound concentrations: 100 nM and 1000 nM (sheet 'Samples'), CATDS: 0.50694616971053197", "result": 1680, "unit": "nM"}]}]}
